Inconclusive results are not listed. Activity calls are given as the source filed them. Unless noted, calls come from the whole dose curve.
Assays:
[1] = qHTS for Inhibitors of the Functional Ribonucleoprotein Complex (vRNP) of Lassa (LASV) Arenavirus: Viability assay - alamar blue signal for LASV Primary Screen (AID 1347083; calls by dose curve; tested in HEK293 reporter line; note: potency is the fitted concentration of half-maximal effect; nearly all actives have a fitted effect of over 80% in size)
[2] = qHTS for Inhibitors of the Functional Ribonucleoprotein Complex (vRNP) of Lymphocytic Choriomeningitis Arenaviruses (LCMV): Viability assay - alamar blue signal for LCMV Primary Screen (AID 1347085; calls by dose curve; tested in HEK293 reporter line; note: nearly all actives have a fitted effect of over 80% in size; note: potency is the fitted concentration of half-maximal effect)
[3] = target: Nucleoprotein (Lymphocytic choriomeningitis virus (strain Armstrong)) (UniProt P09992); assay: qHTS for Inhibitors of the Functional Ribonucleoprotein Complex (vRNP) of Lymphocytic Choriomeningitis Arenaviruses (LCMV): LCMV Primary Screen - GLuc reporter signal (AID 1347086); note: nearly all actives have a fitted effect of over 70% in size; note: potency is the fitted concentration of half-maximal effect; for activity change, negative = inhibition: % is set by controls: 0 for no effect and ±100 for the full control effect
Sequence of Nucleoprotein (Lymphocytic choriomeningitis virus (strain Armstrong)) (P09992 whole entry, looked up): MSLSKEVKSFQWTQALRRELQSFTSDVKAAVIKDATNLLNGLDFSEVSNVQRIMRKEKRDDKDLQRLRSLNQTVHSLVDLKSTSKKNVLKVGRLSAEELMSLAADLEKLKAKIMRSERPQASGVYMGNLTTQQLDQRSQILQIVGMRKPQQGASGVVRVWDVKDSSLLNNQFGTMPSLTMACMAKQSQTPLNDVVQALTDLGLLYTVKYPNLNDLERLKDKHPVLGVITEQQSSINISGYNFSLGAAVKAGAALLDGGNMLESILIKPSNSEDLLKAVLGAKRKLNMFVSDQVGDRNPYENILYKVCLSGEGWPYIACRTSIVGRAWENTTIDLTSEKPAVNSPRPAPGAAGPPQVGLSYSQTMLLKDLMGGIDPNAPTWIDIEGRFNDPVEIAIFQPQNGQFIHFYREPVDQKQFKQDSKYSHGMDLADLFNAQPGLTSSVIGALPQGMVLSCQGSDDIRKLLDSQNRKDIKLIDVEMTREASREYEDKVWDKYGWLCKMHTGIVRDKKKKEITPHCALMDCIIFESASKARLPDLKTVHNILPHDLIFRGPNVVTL

[4] = Cytotoxicity counterscreen for inhibitors of SARS-CoV-2 cell entry (AID 1645845); note: nearly all actives have a fitted effect of over 50% in size
Summary of the method: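 HEK293-ACE2 cells (Expi293F stably expressing human ACE2) seeded overnight, then compound for 1 h plus 48 h at 37C. Viability as ATP content by luminescence; normalized to wells with cells and media-only wells.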

[5] = Primary qHTS to identify inhibitors of SARS-CoV-2 cell entry (AID 1645846); conditions: activity change, negative = inhibition: at 57.1 µM (top of the series) unless noted; note: nearly all actives have a fitted effect of over 45% in size; note: potency is the fitted concentration of half-maximal effect
Summary of the method: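 Entry measured by luciferase signal 48 h after adding SARS-CoV-2-S pseudotyped MLV particles to HEK293-ACE2 cells preincubated 1 h with compounds. Normalisation: bald particles and spike particles.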

[6] = qHTS profiling of the MIPE4 collection as inhibitors of Plasmodium falciparum (3D7) proliferation (AID 743344; call rule not given here;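 note: scaled between DMSO vehicle wells and 0.29 µM artemisinin as full inhibition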); conditions: P. falciparum 3D7 in erythrocytes, SYBR Green DNA fluorescence, 72 h; at 28.5 µM (top of the series) unless noted
Summary of the method: (§1)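 Erythrocytes infected with P. falciparum (0.3% parasitemia, 2.5% hematocrit) incubated with compounds 72 h at 37 C, 5% CO2. Lysis with saponin/Triton buffer containing SYBR Green I, overnight at room temperature in the dark; DNA fluorescence (485/535 nm) normalised to 0.29 uM artemisinin and DMSO.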

[7] = qHTS profiling of the MIPE4 collection as inhibitors of Plasmodium falciparum (DD2) proliferation (AID 743345; call rule not given here); conditions: P. falciparum Dd2 in erythrocytes, SYBR Green DNA, 72 h; at 28.5 µM (top of the series) unless noted
Summary of the method: as §1

[8] = qHTS profiling of the MIPE4 collection as inhibitors of Plasmodium falciparum (HB3) proliferation (AID 743347; call rule not given here;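 note: plate controls were DMSO vehicle wells for no effect and artemisinin wells for full effect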); conditions: P. falciparum HB3 in erythrocytes, SYBR Green DNA, 72 h; at 28.5 µM (top of the series) unless noted
Summary of the method: as §1

[9] = Confirmatory qHTS to identify inhibitors of SARS-CoV-2 cell entry (AID 1645844); note: nearly all actives have a fitted effect of over 45% in size; note: potency is the fitted concentration of half-maximal effect
Summary of the method: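 HEK293-ACE2 cells were pretreated 1 h with compound, then infected with MLV-based pseudoparticles bearing C-terminally truncated Wuhan-Hu-1 spike for 48 h at 37C; luciferase luminescence normalized to spike PP and bald PP wells.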

[10] = VSVG counterscreen qHTS to identify inhibitors of SARS-CoV-2 cell entry (AID 1645847); note: potency is the fitted concentration of half-maximal effect; nearly all actives have a fitted effect of over 65% in size
Summary of the method: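 Luminescence read after 48 h infection at 37 C with VSV-G-pseudotyped MLV particles, following 1 h compound exposure of Expi293F cells stably expressing human ACE2; scaled between bald particle and VSV-G particle wells.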

[11] = target: Alpha-galactosidase (Coffea arabica) (UniProt Q42656); assay: Counterscreen for Glucocerebrosidase Inhibitors: qHTS Assay for Coffee Bean alpha-Galactosidase at pH 4.5 (AID 957; active = well fitted curve in the direction sought with a large enough effect; an effect the other way counts as inactive or inconclusive;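 note: plate controls were enzyme alone for no effect and no enzyme for full effect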)
Sequence of Alpha-galactosidase (Coffea arabica) (Q42656 whole entry, looked up): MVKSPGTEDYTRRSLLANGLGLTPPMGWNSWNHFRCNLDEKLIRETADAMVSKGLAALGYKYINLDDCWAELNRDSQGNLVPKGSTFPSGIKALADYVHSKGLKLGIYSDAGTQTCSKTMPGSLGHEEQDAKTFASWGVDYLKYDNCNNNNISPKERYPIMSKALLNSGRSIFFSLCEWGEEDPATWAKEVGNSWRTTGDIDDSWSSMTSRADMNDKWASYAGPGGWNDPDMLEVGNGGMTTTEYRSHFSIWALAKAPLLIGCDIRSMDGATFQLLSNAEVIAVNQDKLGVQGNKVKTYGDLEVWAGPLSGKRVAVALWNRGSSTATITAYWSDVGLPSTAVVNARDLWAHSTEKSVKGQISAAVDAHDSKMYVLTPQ
Summary of the method: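 Green coffee bean enzyme (2 nM final) was incubated with compounds (0.7 nM to 77 uM) and 4-methylumbelliferyl alpha-D-galactopyranoside (80 uM final) in 50 mM citric acid, 0.005% Tween-20, pH 4.5, 20 min at room temperature; AC50 from Hill fits.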

[12] = target: Alpha-galactosidase (Coffea arabica) (UniProt Q42656); assay: Counterscreen for Glucocerebrosidase Inhibitors: qHTS Assay for Coffee Bean alpha-Galactosidase at pH 5.9 (AID 998; active = well fitted curve in the direction sought with a large enough effect; an effect the other way counts as inactive or inconclusive;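 note: plate controls were uninhibited enzyme for no effect and no-enzyme basal signal for full effect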)
Summary of the method: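 Green coffee bean enzyme (2 nM) with 4-methylumbelliferyl alpha-D-galactopyranoside (80 uM) in 50 mM citric acid, 0.005% Tween-20, pH 5.9, 20 min at room temperature; compounds 0.7 nM–77 uM. Stopped at pH 10, fluorescence Ex365/Em440; Hill-fit AC50.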

[13] = Validation screen for inhibitors of Lassa infection (AID 463096); note: % is set by controls: 0 for no effect and ±100 for the full control effect
[14] = Inducers of the Endoplasmic Reticulum Stress Response (ERSR) in human glioma: Validation (AID 504836; active = well fitted curve in the direction sought with a large enough effect; an effect the other way counts as inactive or inconclusive; note: 0% is about no effect)
Summary of the method: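 Stably transfected U87-MG glioma cells carrying a GRP78-based luciferase sensor; 16 h compound incubation. Luminescence end-point read 10 min after Bright-Glo addition at room temperature.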

CNC(=O)CN1CCC(Oc2cc3c(Nc4cccc(Cl)c4F)ncnc3cc2OC)CC1
Potency [1]: 0.0769 µM (active) | Potency [2]: 0.0306 µM (active) | Potency [3]: 0.0385 µM (active) | Potency [4]: inactive | activity change, negative = inhibition [5]: -16.1%

COc1cc([C@@H]2c3cc4c(cc3[C@H](O)[C@H]3COC(=O)[C@@H]23)OCO4)cc(OC)c1OC
parasite growth, % of DMSO control [6]: 52.9% | parasite growth remaining, % of DMSO control (lower = more inhibition) [7]: 78.3% | growth, % of control [8]: 44.9% | Potency [1]: 0.193 µM (active) | Potency [2]: 0.344 µM (active) | Potency [3]: 1.09 µM (active) | Potency [9]: 12.1 µM (active) | Potency [5]: 1.26 µM (active) | Potency [10]: 1.71 µM (active)

Cn1cc(CNCC2CCN(c3ncc(C(=O)NO)cn3)CC2)c2ccccc21
Potency [1]: 0.685 µM (active) | Potency [2]: 0.485 µM (active) | Potency [3]: 1.53 µM (active) | Potency [5]: inactive

C#C[C@]1(O)CC[C@H]2[C@H]3CCc4cc(OC)ccc4[C@H]3CC[C@@]21C
Potency [1]: 13.7 µM (active) | Potency [2]: 24.3 µM (active) | Potency [3]: 27.3 µM (active)

Cc1ccc(S(=O)(=O)Nc2nc3ccccc3nc2Nc2ccc3nsnc3c2)cc1
Potency [1]: 1.06 µM (active) | Potency [2]: 2.11 µM (active) | Potency [3]: 1.33 µM (active) | Potency [4]: inactive | activity change, negative = inhibition [5]: -18.1% [at 27.1 µM]

C#C[C@]1(O)CC[C@@H]2[C@@H]3CCc4cc(O)ccc4[C@H]3CC[C@@]21C
Potency [1]: 6.85 µM (active) | Potency [2]: 3.06 µM (active) | Potency [3]: 2.17 µM (active)

COCCOC(=O)C1=C(C)NC2=C(C(=O)CC(c3ccccc3OC)C2)C1c1cccc(O)c1 (stereo not drawn)
Potency [1]: 17.2 µM (active) | Potency [2]: 10.9 µM (active) | Potency [3]: 15.3 µM (active) | Potency [9]: inactive | Potency [4]: inactive

O=c1cc(N2CCOCC2)oc2c(-c3ccccc3)cccc12
outcome [11]: inactive | outcome [12]: inactive | Potency [13]: inactive | outcome [14]: inactive | Potency [1]: 15.3 µM (active) | Potency [2]: inactive | Potency [3]: inactive | Potency [4]: inactive | activity change, negative = inhibition [5]: -24.5%

C=CC(=O)Nc1ccc2ncnc(Nc3ccc(OCc4cccc(F)c4)c(Cl)c3)c2c1
Potency [1]: 0.968 µM (active) | Potency [2]: 0.385 µM (active) | Potency [3]: 0.432 µM (active) | Potency [5]: inactive

Cc1cnc(Nc2ccc(N3CCN(C)CC3)cc2)nc1Nc1cccc(S(=O)(=O)NC(C)(C)C)c1
Potency [1]: 3.85 µM (active) | Potency [2]: 30.6 µM (active) | Potency [3]: 30.6 µM (active)

C=CC(=O)Nc1cccc(Oc2nc(Nc3ccc(N4CCN(C)CC4)cc3)ncc2Cl)c1
Potency [1]: 2.73 µM (active) | Potency [2]: 1.72 µM (active) | Potency [3]: inactive

— PubChem BioAssay (NCATS)
